# Read-outs that look alike come from different tables or passages of the source. In all, about 13,000 compounds went through this assay and about 3,200 (25%) showed an effect of 50% or more. This is one part of the list.
# System: P. falciparum stage V gametocytes
# Design: BacTiter-Glo ATP luminescence viability of purified stage V gametocytes in 384-well plates, per cent inhibition versus DMSO
# Settings: 48 h, 5 µM, inhibitor
Compound,% Inhibition,% Inhibition (% Inhibition)
CNCCCNc1ccnc2cc(Cl)ccc12 [TCMDC-125233],36.92%,–
O=C(Nc1ccc(Oc2ccccc2)cc1)N(Cc1ccc(-c2cccc(CN3CCNCC3)c2)cc1)C1CCN(Cc2ccccc2)CC1 [TCMDC-139637],111.2%,–
Cc1nc2c(=O)sc3ccccc3c2n1Cc1ccccc1 [TCMDC-125754],-11.8%,–
COc1cc(Nc2nccn3c(-c4ccsc4)cnc23)cc(OC)c1OC [TCMDC-134382],37.58%,–
O=C(/C=C/c1ccc(Cl)c(Cl)c1)NCCCCCCN1CCCN(C(=O)Nc2cccc(C(F)(F)F)c2)CC1 [TCMDC-135934],13.78%,–
O=S(=O)(NCCN1CCCC1)c1ccc(-c2cccc(CNCCc3cccs3)c2)s1 [TCMDC-132376],19.55%,–
Cc1cc2c(cc1C(F)(F)F)N(C(=O)Nc1cc(C(=O)NCCN(C)C)cc(C(F)(F)F)c1)CC2 [TCMDC-139884],20.84%,–
Cc1cc(=O)c(-c2ccc(Sc3ccc(Cl)cc3)cc2)c(C)[nH]1 [TCMDC-137403],33.38%,–
COc1ccccc1CN1CCC(NC(=O)c2ccc(-c3ccc(N(C)C)cc3)s2)CC1 [TCMDC-134357],85.69%,–
N=C1c2ccccc2CN1CC(=O)c1ccc(Cl)c(Cl)c1 [TCMDC-123783],-26.95%,–
Cc1cc(=O)c2cc(-c3ccc(OC(F)(F)F)cc3)ccc2[nH]1 [TCMDC-137042],32.81%,–
COc1cc(NC(=O)CCCCCCCCN2CCN(C)CC2)c2ncccc2c1 [TCMDC-138212],0.271%,–
COc1ccccc1CCNc1nc(C)cc(N[C@@H](CC(C)C)C(=O)NCc2cccc(F)c2)n1 [TCMDC-134863],80.77%,–
Cc1ccc(C(=O)Nc2ccc(F)cc2)cc1-c1nc(NC2CC(C)(C)NC(C)(C)C2)nc2c1ccc(=O)n2-c1c(F)cccc1F [TCMDC-135391],95.1%,–
COc1ccc(-c2cccc(NC(=O)c3ccc(C#N)cc3)c2)cc1CN1CCCN(C)CC1 [TCMDC-132609],-22.05%,–
CCCCCCCN(CCCCCCC)CCCC(=O)Nc1ccnc2ccc(OC)cc12.O=C(O)C(=O)O [TCMDC-139843],-16.87%,–
CC1SC(=S)NC1C(=O)O (stereo not shown) [TCMDC-131380],9.711%,–
CN(C)c1ccc(OCCCCCCOc2ccccc2)cc1 [TCMDC-138000],-96.23%,–
CC(C)c1ccc(CN(C)CCCCNC(=O)c2ccc(NC(=O)c3ccc(Cl)cc3)cc2)cc1 [TCMDC-138505],20.72%,–
Cc1c(C)c2c(c(C)c1O)CC[C@](C)(C(=O)N1CCC(CN3CCC(c4c[nH]c5ccccc45)CC3)CC1)O2 [TCMDC-139892],-67.77%,–
OCC(c1ccccc1)n1c(COc2ccc(Cl)cc2)nc2c(OCCCN3CCCCC3)cccc21 (stereo not shown) [TCMDC-138596],103.2%,–
CC(C)CNCc1ccc(-c2cccc(-c3nc4ccccc4[nH]3)c2)cc1 [TCMDC-132547],59.79%,–
CN1CCN(CCCN(Cc2ccc(-c3ccc(CNCc4ccc5c(c4)OCO5)cc3)cc2)C(=O)CCC2CCCC2)CC1 [TCMDC-140561],102.2%,–

Compound,% Inhibition,% Inhibition (% Inhibition)
CCOc1cc2ncnc(Nc3cc(Cl)c(Cl)c(Cl)c3)c2cc1OCC [TCMDC-131926],9.404%,–
COc1cc(Cc2cnc(N)nc2N)cc(OCCCCCC(N)=O)c1OC [TCMDC-137361],38.24%,–
CC(C)(C)c1cc(C(=O)N2CCN(c3cnccn3)CC2)n(Cc2ccccc2)n1 [TCMDC-133778],6.708%,–
N#Cc1ccc(-c2ccc(C(=O)Nc3ccc4c(c3)CCN(C3CCC3)CC4)nc2)cc1 [TCMDC-136032],15.17%,–
COc1ccc2nccc([C@@H](O)CN3CCC(NCc4ccc5sc(=O)[nH]c5c4)CC3)c2c1 [TCMDC-141199],32.68%,–
O=C(NCC1CC1)C1CCN(C(c2ccccc2)c2ccc(Cl)c(Cl)c2)CC1 (stereo not shown) [TCMDC-135515],70.5%,–
CCC(C)c1cnc2nc(N)nc(N)c2c1C (stereo not shown) [TCMDC-137718],7.013%,–
CCN(CC)CCN(Cc1ccc(-c2ccc(C(F)(F)F)cc2)cc1)C(=O)Cn1c(CCc2ccccc2F)nc(=O)c2ccccc21 [TCMDC-141012],52.86%,–
CCc1nc(N)nc(N)c1-c1ccc(F)c(F)c1 [TCMDC-137370],12.31%,–
Cc1ccccc1C1CCN(C2CCC(NC(=O)c3cc4cc(Cl)ccc4o3)CC2)CC1 (stereo not shown) [TCMDC-134102],-69.82%,–
N#Cc1cccc(C(O)CN(Cc2ccccc2)Cc2ccccc2)c1 (stereo not drawn) [TCMDC-131250],62.4%,–
COc1ccc(S(=O)(=O)NC2CCN(CCCOc3ccnc4cc(Cl)ccc34)C2)cc1OC (stereo not drawn) [TCMDC-136146],-25.22%,–
COc1ccc(-c2cccc(NC(=O)c3ccc(C#N)cc3)c2)cc1CN1CCN(C)CC1 [TCMDC-132612],-15.47%,–
CS(=O)(=O)Nc1cccc(-c2cnc3[nH]cc(-c4cc(N)cc(C(=O)O)c4)c3c2)c1 [TCMDC-136220],11.92%,–
O=C(/C=C/c1ccc(Cl)c(Cl)c1)NC1CCC(CN2CCC(c3nc4ccccc4n3CCCO)CC2)CC1 (stereo not drawn) [TCMDC-140313],5.954%,–
Brc1cnc(NC2=NCCN2)c(Br)c1 [TCMDC-131680],12.04%,–
CCOc1ccccc1C(=O)Nc1cccc(-c2nc3ncccn3c2C)c1 [TCMDC-124461],18.92%,–
N=C(N)c1ccc(NN=Cc2ccc(Oc3ccc(C(=N)N)cc3)cc2)cc1 [TCMDC-137493],43.38%,–
COc1ccc(CON2C(N)=NC(N)=NC2(C)C)cc1OC [TCMDC-131587],8.467%,–
COc1ccccc1CN1CCC(CNC(=O)c2cc(-c3ccc(N(C)C)cc3)cs2)C1.O=C(O)C(F)(F)F (stereo not shown) [TCMDC-134451],95.05%,–
CS(=O)(=O)NCCCNCc1cccc(-c2cccc(-c3nc4ccc(F)cc4[nH]3)c2)c1 [TCMDC-133075],-24.93%,–
Clc1ccc(-c2cc(-c3csc(NCCN4CCCCC4)n3)on2)cc1 [TCMDC-140321],-2.378%,–
OC(c1n[nH]c(=S)n1-c1ccccc1)C(O)c1n[nH]c(=S)n1-c1ccccc1 (stereo not shown) [TCMDC-125763],1.463%,–

Compound,% Inhibition,% Inhibition (% Inhibition)
COC(=O)/C=C/c1ccc(CC(C)NCC(O)c2cccc(C(F)(F)F)c2)cc1 (stereo not shown) [TCMDC-131503],–,-2.875%
COc1ccc(CCNC(=O)c2ccc(-n3cc(NC(=O)c4cccnc4)cn3)cc2)cc1OC [TCMDC-124665],38.46%,–
CC(NC(=O)c1ccc(O)c(-c2ccc(Cl)c(Cl)c2)c1)C(=O)NCCN1CCCC1 (stereo not shown) [TCMDC-140827],-9.232%,–
O=C(/C=C/c1ccc(Cl)c(Cl)c1)N1CCC(CCN2CCc3[nH]c4ccccc4c3C2)CC1 [TCMDC-134173],-40.99%,–
Cc1cc2ccc(CNCCc3ccccc3Br)cc2nc1N [TCMDC-138094],34.17%,–
CCN(CC)CCOc1ccc(NC(=O)c2oc3ccccc3c2C=Cc2ccccc2)cc1 [TCMDC-132102],24.22%,–
CC(C)=C(C(=O)OCc1ccccc1)N1C(=O)[C@@H](NC(c2ccccc2)(c2ccccc2)c2ccccc2)[C@H]1[S+]([O-])CC(=O)OC(C)(C)C (stereo partly drawn) [TCMDC-139078],-23.33%,–
OC(CNc1ccnc(Nc2cccc(OCCCN3CCOCC3)c2)n1)c1ccccc1 (stereo not drawn) [TCMDC-136465],23.11%,–
COc1cc2[nH]c(-c3ccc(O)cc3)c(C)c(=O)c2c(OC)c1OC [TCMDC-137449],59.36%,–
CCCCCCC1(C)N=C(N)N=C(N)C1c1ccc(Cl)c(Cl)c1 (stereo not drawn) [TCMDC-137594],22.11%,–
CCN(CC1CCN(CC2(O)CCOCC2)CC1)c1cc(C)nc(Nc2ccc(Cl)cc2)n1 [TCMDC-133808],30.17%,–
C#CCCOc1ccc2ccccc2c1CNCCCCCCNCc1c(OCCC#C)ccc2ccccc12 [TCMDC-137832],106.3%,–
Cc1cc(=O)c(-c2ccc(Oc3ccc(Cl)cc3Cl)cc2)c(C)[nH]1 [TCMDC-137267],10.5%,–
OCC1CCN(Cc2ccc(-c3ccc(-c4nc5ccc(C(F)(F)F)cc5[nH]4)cc3)cc2)CC1 [TCMDC-133124],-13.18%,–
CCn1c(Sc2ccc([N+](=O)[O-])c(C#N)c2)nnc1-c1cccc(Cl)c1 [TCMDC-135234],107.6%,–
COc1cc(C(=O)NC2CCN(Cc3ccccc3)CC2)ccc1-c1nc2cc(Cl)c(Cl)cc2[nH]1 [TCMDC-140078],-56.44%,–
Cc1ccc2nc(C)cc(N/N=C/c3cccc([N+](=O)[O-])c3)c2c1 [TCMDC-142069],66.26%,–
Cc1cccc2[nH]c(-c3ccc(-c4ccc(CN5CCN(CCN6CCOCC6)CC5)cc4)s3)nc12 [TCMDC-133930],30.2%,–
CC(C)CCn1c(Sc2ccc([N+](=O)[O-])cc2C(F)(F)F)nnc1-c1ccccc1Cl [TCMDC-135484],10.18%,–
Cc1cccc2nc(-c3ccc(-c4cccc(NC(=O)C(C)CN5CCN(C)CC5)c4)s3)[nH]c12 (stereo not shown) [TCMDC-137155],-49.23%,–
Cc1cc(C(=O)Nc2ccc(-c3nc4ccccc4[nH]3)cc2)ccc1[N+](=O)[O-] [TCMDC-123604],62.44%,–
